From PubChem BioAssay
KDM5B inh – inhibitors of human KDM5B histone demethylase; Q9UGL1; KDM5B demethylase, FDH-coupled NADH fluorescence (FDH is formaldehyde dehydrogenase); Potency, µM (highest dose often 57.7 µM), most hits filed as inhibitors; actives 2.6% (n = 220,000); active = well fitted inhibition curve with a large enough effect; also: 0% is about no effect; nearly all actives have a fitted effect of over 70% in size
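KDM5BΔAP (200 nM final) in 50 mM HEPES pH 7.5, 0.01% Tween-20 was preincubated 10 min at RT with compound over a concentration range. Substrate mix (H3K4me3 12.5 µM, α-KG 25 µM, Fe²⁺, ascorbate, NAD⁺, FDH) was added, and NADH fluorescence change over 30 min gave dose-response curves.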
Numbers without * were called inactive; i = inactive. The sample as a whole holds a higher share of hits than the screen did. Potency is read from the fitted curve at half-maximal effect.

SMILES | KDM5B inh
COCc1ccc2c(c1)c(OC(C)(C)C(=O)NC1CCOCC1)nn2Cc1ccccc1 | 28µM*
COc1ccc(OC)c(CN2CCC3(CC2)OC(=O)N(Cc2cccnc2)C3(C)c2ccccc2)c1 (stereo not given) | i
Cc1nc2ccc(Cl)cc2cc1C(=O)N(C)CC1COc2ccccc2O1 (stereo not given) | i
Cc1cccc(-n2c(SCC(=O)N(C)CCC#N)nc3ccccc3c2=O)n1 | i
CC(C)S(=O)(=O)CCNc1nccc(-c2cccnc2)n1 | 32µM*
COc1ccc(-c2cc3nc4c(c(=O)n3[nH]2)CN(C(=O)NCc2ccco2)CC4)cc1 | 25µM*
Cc1ccc(S(=O)(=O)NC[C@H]2O[C@@H](CC(=O)N3CCN(c4ccc(F)cc4)CC3)[C@H](O)[C@@H]2O)cc1 | i
COc1cccc(NC(=O)O[C@@H]2CO[C@H]3[C@@H]2OC[C@@H]3Nc2nccc(-c3cccc(F)c3)n2)c1 | i
O=Cc1ccc(-c2ccc(O)cc2)cc1 | 14µM*
CC(C)(C)c1nc(C(C)(C)NC(=O)C2Cc3ccccc3O2)no1 (stereo not given) | i
O=C1Nc2ccc(-c3cccc(C(F)(F)F)c3)cc2C(=O)N2CCN(C(=O)c3ccco3)C[C@@H]12 | 35µM*
O=C(c1cc(C2CC2)nc2c1c(C1CCCN1)nn2-c1ccccc1)N1CCOCC1 (stereo not given) | i
Cc1nc(/C=C/C(=O)N2CCCCCC2)cs1 | i
CCCc1sc(C(=O)N2CCCCC2C)cc1Br (stereo not given) | i
CCn1nc(C)c(-c2cc(C(=O)N3CCc4nc5cc(-c6ccccc6)[nH]n5c(=O)c4C3)no2)c1C | i
Cc1ccc2c(COC(=O)CCc3ccc4c(c3)OCO4)cc(=O)oc2c1 | i
CC(C)NC(=O)N[C@H]1CCN2C(=O)c3cc(-c4ccccc4)ccc3NC(=O)[C@H]12 | i
CCOc1cc(/C=C(/C#N)C(=O)Nc2ccccc2C(=O)O)ccc1OC | i
C=C(C)C[C@H]1CC=C[C@H](CC(=C)C)[N+]1(C)C | i
O=C(Nc1cccc(C(F)(F)F)c1)O[C@@H]1CO[C@H]2[C@@H]1OC[C@@H]2n1nnnc1SC1CCCC1 | i
Cc1cn2nc(C(=O)NCc3cccc(C(F)(F)F)c3)cc2c(=O)[nH]1 | i
CC(C)n1cc2cc(C(=O)NCc3cccnc3)sc2c1 | 25µM*
CN1CCN(C(=O)C2CCCN(C3CCN(c4cc(C#N)ccn4)CC3)C2)CC1 (stereo not given) | 28µM*
CC(c1nnc(-c2cccs2)o1)N(C)Cc1ccc(Br)cc1 (stereo not given) | i
CN1C(=O)CCCCC1C(=O)NCC1CCN(Cc2cccc(F)c2)CC1 (stereo not given) | i
SMILES | KDM5B inh
Cc1cc(CNC(=O)c2ccc3c(c2)OCO3)c2ccccc2n1 | i
O=C(Nc1ccc(-c2nnc3n2CCCC3)cc1)C1CCCC1 | i
Cc1nc(NCCCNC2CCCCC2)c2cnn(C)c2n1 | i
Fc1ccccc1CN1CCCC2(CCN(c3cnccn3)C2)C1 (stereo not given) | 32µM*
O=C(NCc1cccc(C(F)(F)F)c1)OCC(F)(F)F | i
COc1ccc(CC(=O)N2CCc3nc(-c4cccnc4)[nH]c3C2)cc1 | i
Cc1nnc(-c2cc(-c3cccc(CO)c3)ccn2)n1Cc1cccnc1 | i
Cc1ccc2cc(C(=O)N(C)Cc3ccc(C)o3)[nH]c2c1 | i
Cc1ccsc1C=Nc1ccc(C23CC4CC(CC(C4)C2)C3)cc1 | i
COc1ccccc1C(=O)N1CCCn2nc(C)c(-c3ccccc3OCc3ccccc3)c21 | i
O=C(O)C1c2nc[nH]c2CCN1C(=O)CCN1CCCCC1 (stereo not given) | i
CCn1cc(CN2CCC3(CC2)CN(C)CC3COC)cn1 (stereo not given) | 25µM*
N#Cc1cccc(-c2cn3c(n2)N(C(=O)c2ccco2)CCC3)c1 | 25µM*
COc1cccc(C(=O)Nc2ccc3c(c2)CN(Cc2cccc(OC)c2OC)C(=O)CO3)c1 | i
CCN1CC(CNc2nccc(-c3c(C)nn(C)c3C)n2)CC1=O (stereo not given) | 28µM*
Cc1ccc(-c2nc(Cn3cccc(C(F)(F)F)c3=O)co2)cc1 | i
COc1cccc(CCNC(=O)c2c(C)noc2-c2ccco2)c1 | i
COc1ccccc1-c1noc(CCCC(=O)Nc2ccc(S(=O)(=O)N3CCOCC3)cc2)n1 | i
CCN(CC)c1ccc(NC(=O)c2cc3ccc(OC)cc3[nH]2)cc1 | i
COCCN1Cc2ccc(NCc3ccccc3)nc2C(C)(C(=O)N(C)CCOC)C1 (stereo not given) | 35µM*
CCCc1cc(=O)[nH]c(SCc2nnc(-c3cc(OC)c(OC)c(OC)c3)o2)n1 | i
O=C(NCc1ccccn1)C1CCN(Cc2cc3n(n2)CCCNC3)CC1 | i
O=C(CC(c1cccc([N+](=O)[O-])c1)c1cn(Cc2ccc(F)cc2)c2ccccc12)N1CCCC1 (stereo not given) | i
O=C(C1CC12CCCC2)N1CCc2onc(-c3cccc(F)c3)c2C1 (stereo not given) | i
Cc1cc(C)c(C(=O)C(C)OC(=O)c2ccc(CO)cc2)cc1C (stereo not given) | i
SMILES | KDM5B inh
CC1(c2ccc3c(c2)OCCO3)NC(=O)N(CC(=O)c2cn(CCC#N)c3ccccc23)C1=O (stereo not given) | i
COc1ccc(CC(=O)N2CCc3nc(C(C)C)nc(-c4ccc(OC)cc4)c3CC2)cc1 | i
COC(=O)c1sc(=S)n(-c2c(C)cccc2C)c1N | i
N#Cc1cccc(NC(=O)N[C@H]2CO[C@H]3[C@@H]2OC[C@@H]3n2nnnc2Oc2ccc(-n3cncn3)cc2)c1 | i
CCCCn1c(=O)[nH]c(=O)c2c1nc(COC(=O)c1cc(C)cc(C)c1)n2CCC | i
O=C(Nc1ccc(F)c(Cl)c1)c1nc2ccccc2nc1N1CCCCC1 | i
O=C1CSC(c2ccc(Br)cc2)N1c1cccc(C(F)(F)F)c1 (stereo not given) | i
CC(C)NCc1ccc(-c2ccccc2)o1 | i
Cc1ccc(SCc2ccc(C(=O)Nc3cccc(C)c3C)cc2)cc1 | i
O=C(Nc1ccc(Cl)cc1Cl)c1ccc2cc[nH]c2n1 | 89µM*
Cc1onc(-c2ccccc2Cl)c1C(=O)Nc1cccc(C(=O)NC2CC2)c1 | i
COCCOC(=O)N1CCC(Oc2cnc3c(ccn3-c3cncnc3)c2)CC1 | i
Fc1ccc(-c2cnc(COc3ccc(Cl)cc3)o2)cc1 | i
Cc1noc(NC(=O)CSc2nccn2-c2ccccc2)n1 | i
CCOc1ccc(-c2cc3c(=O)n(CC(=O)NCc4ccco4)ccn3n2)cc1 | i
O[C@H]1[C@H](NCc2ccncc2)[C@H]2CO[C@H](O2)[C@@H]1N1CCN(c2ccccc2)CC1 | 22µM*
O=C(Cc1c(F)cccc1Cl)NCC(=O)N1CCN(c2ccccn2)CC1 | 25µM*
O=C(O)[C@@H]1CCCC[C@@H]1C(=O)N1CCOCC1 | i
COc1ccc(N2CCCCS2(=O)=O)cc1S(=O)(=O)NCCc1ccccc1 | i
O=C(c1nc(-c2cc(Cl)cc(Cl)c2)c2ccccn12)N1CCOCC1 | 28µM*
CCc1cccc(CC)c1NC(=O)c1ccccc1SC | i
CC(Oc1cccc(F)c1)C(=O)NCCc1ccccn1 (stereo not given) | i
CN(C)C[C@@H]1CN(c2ncccn2)C[C@H]1NC(=O)c1cc(F)ccc1Cl | 32µM*
COc1ccc(Cc2nc3nccc(-c4cccs4)n3n2)cc1 | i
O=C(CCc1ncc(-c2ccc(F)cc2F)o1)NC1CCN(Cc2ccccc2)C1 (stereo not given) | i
